# Bioassay records from PubChem.
# Rows were chosen to be rich in hits. Some 4.6% of all compounds tested hit in one or more screens of this group.
# D1 potentiator: Potentiators of Human D1 Dopamine Receptor: qHTS. HEK293 TREx D1 cells, calcium flux, dopamine EC20 potentiation. potentiation, % at 10 µM. 0.036% of 360,000 active; in the data active = potentiation above about 30%; also: 0% is about no effect
# D1 antag: Antagonist of Human D 1 Dopamine Receptor: qHTS; D(1A) dopamine receptor (Homo sapiens), P21728; HEK293 TREx D1 cells, calcium flux, dopamine EC80; stronger effect = lower value; activity change, negative = inhibition, % at 10 µM; 3.2% of 360,000 active; in the data active = activity change below about -30%; also: % is scaled to controls: 0 for no effect and ±100 for the full control effect
#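 Compound effects on dopamine-evoked calcium signalling were measured in tetracycline-induced HEK293 Trex D1 cells. Dopamine at EC80 followed a 180 s compound pre-read, and fluorescence was tracked kinetically for 180 s more.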
# TRHR ag: qHTS for Small Molecule Agonists and Allosteric Enhancers of Human TRH Receptor: Primary Screen for Agonists | Thyrotropin-releasing hormone receptor (Homo sapiens), P34981 | TRHR cells, calcium flux fluo-8, FDSS agonist mode | activation, % at 2 µM | 0.18% of 360,000 active; also: 0% is about no effect
# Target sequence (P34981 whole entry, looked up): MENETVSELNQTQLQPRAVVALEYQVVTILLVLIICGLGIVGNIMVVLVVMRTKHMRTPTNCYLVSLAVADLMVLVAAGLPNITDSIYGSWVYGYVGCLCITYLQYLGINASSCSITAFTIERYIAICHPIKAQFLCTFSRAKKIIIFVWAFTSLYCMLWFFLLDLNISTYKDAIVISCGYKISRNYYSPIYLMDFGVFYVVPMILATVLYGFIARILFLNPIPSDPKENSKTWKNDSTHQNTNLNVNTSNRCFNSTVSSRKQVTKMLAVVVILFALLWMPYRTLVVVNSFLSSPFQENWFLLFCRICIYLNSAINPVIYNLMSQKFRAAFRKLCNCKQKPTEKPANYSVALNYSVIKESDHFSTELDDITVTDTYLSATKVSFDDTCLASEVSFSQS
#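 Read-out: compound-evoked intracellular calcium rise in TRHR cells, fluo-8 dye, kinetic FDSS fluorescence at 1 s/cycle following a 10-cycle baseline. Cells cultured overnight before dye loading (30 min–1.5 h, RT).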
# TRHR enhancer: qHTS for Small Molecule Agonists and Allosteric Enhancers of Human TRH Receptor: Primary Screen for Enhancers | 0.66% of 360,000 active | TRHR cells, fluo-8 calcium fluorescence, EC20 TRH enhancement | Thyrotropin-releasing hormone receptor (Homo sapiens), P34981 | AID 493056, 2011 | enhancement, % at 2 µM; in the data active = enhancement above about 30%; also: 0% is about no effect
#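 Enhancer read-out: after compound pinning and an initial kinetic agonist-mode read, an EC20 of TRH (10 nM final) was injected and fluo-8 calcium signal (Ex 480/Em 530) followed at 1 s/cycle for 100 cycles in TRHR-expressing cells.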
# D1 agonist: Allosteric Agonists of the Human D1 Dopamine Receptor: qHTS; D(1A) dopamine receptor (Homo sapiens), P21728; HEK293 T-REx D1 cells, calcium flux, agonist mode; activation, % at 2 µM; 1% of 360,000 active; AID 504660, 2011; also: 0% is about no effect
#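 Tetracycline-induced HEK293 TREx D1 cells, force-coupled to calcium signalling, were dye-loaded with a no-wash calcium kit. Compound was pin-added after a 10 s baseline. Fluorescence was read kinetically at 1 cycle/s for 180 s, with calcium rises flagged as agonism.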
# * hit, by the source's call; nt = no result shown. Rule as the data show it, unless noted: active = activation above about 30%; inactive = the rest.
SMILES,D1 potentiator,D1 antag,TRHR ag,TRHR enhancer,D1 agonist
Cc1ccc2nc(N3CCN(c4cccc(C(F)(F)F)c4)CC3)c3nnnn3c2c1,1,7,1,6,7
Cc1ccc(CCNC(=O)c2c(C)oc3ncn(CC(C)C)c(=O)c23)cc1,2,-21,-1,13,-1
Cc1ccc(S(=O)(=O)N(C)Cc2ccc(C(=O)N/N=C/c3ccc(OC(F)F)cc3OC(F)F)cc2)cc1,-4,-13,1,6,4
CC(C)CCNC(=O)c1ccc2c(c1)N(Cc1ccccc1F)C(=O)c1ccccc1S2=O (stereo unspecified),2,5,1,-6,3
COc1cccc(C(=O)NCC(c2ccc(N(C)C)cc2)N2CCOCC2)c1OC (stereo unspecified),0,-8,-2,7,0
Cc1cc(C)c2sc(N(CCCN(C)C)C(=O)CN3C(=O)c4ccccc4C3=O)nc2c1,-6,-6,3,0,42*
NC(=S)N/N=C/c1coc2c(ccc3ccccc32)c1=O,-4,-3,-1,3,0
COc1ccccc1NC(=O)OCC#CCOC(=O)Nc1ccccc1OC,-4,-58*,-1,2,23
CCOC(=O)c1ccc(NC(=O)CN2CCN(C(=O)c3ccco3)CC2)cc1,-6,10,0,0,7
O=C(CCn1c(=O)oc2ccccc21)Nc1ccc2c(c1)OCCO2,-6,-38*,-1,1,3
Cc1ccc(OC(=O)c2cccc(C(=O)Oc3ccc(C)cc3)n2)cc1,0,-17,1,-4,1
CCOC(=O)N1CCC(Nc2c(-c3ccc(C)c(C)c3)c(=O)c2=O)CC1,-7,4,-1,-1,2
O=c1cc(Nc2ccc3c(c2)OCCO3)[nH]c(=O)n1C1CCCCC1,1,8,1,5,11
O=C1N(Cc2ccccc2Cl)c2ccccc2C1(O)c1c[nH]c2ccccc12 (stereo unspecified),-2,17,-1,4,1
O=c1c2cc(Br)ccc2nc(-c2ccc(Cl)cc2)n1O,-6,4,-1,12,107*
CSc1ncc(CN2CCCCC2C(=O)Nc2ccc(Oc3ccccc3)nc2)cn1 (stereo unspecified),-6,-31*,-1,5,0
O=C(NCCc1ccccc1)C1CCN(C2CCN(Cc3ccco3)CC2)CC1,3,-35*,1,-5,2
CC(C)c1ccc(S(=O)(=O)/N=C2\C=C(NS(=O)(=O)c3ccccc3)C(=O)c3ccccc32)cc1,-6,-19,-1,21,2
O=C(COc1ccc([N+](=O)[O-])cc1)NNC(=O)Nc1ccc([N+](=O)[O-])cc1,-6,-22,1,-3,15
O=C(Nc1ccc([N+](=O)[O-])cc1)Nc1cnccn1,-9,-32*,0,-3,16
Cc1noc(C)c1S(=O)(=O)N(CC(=O)NCc1ccccc1Cl)c1ccc(C(C)C)cc1,1,-7,2,-7,2
CC(=O)c1cccc(NC(=O)c2cc(-c3ccc(Cl)s3)nc3ccccc23)c1,0,-6,1,-2,10
Nc1c(C(=O)c2ccc(Cl)cc2)sc2nsc(SCCN3CCOCC3)c12,-1,-25,27,-5,103*
NC(=O)CSc1nc2c(oc3ccccc32)c(=O)n1-c1ccccc1F,-7,-17,0,-5,0
O=C(CNC(=O)c1ccccc1)OC(C(=O)Nc1ccc2c(c1)OCO2)c1ccccc1 (stereo unspecified),4,-1,-1,-1,1
SMILES,D1 potentiator,D1 antag,TRHR ag,TRHR enhancer,D1 agonist
COc1cccc(OC)c1CN1CCCC(C(=O)c2ccccc2SC)C1 (stereo unspecified),-5,-57*,0,-2,18
C=CCn1c(COc2ccc(OC)cc2)nc2ccccc21,-4,-35*,0,-1,1
Cc1ccc(CC(=O)NCc2nc(-c3ccccc3)no2)cc1,-3,1,-1,-1,0
O=C(CSc1nc2c(c(=O)[nH]1)CCC2)Nc1ccccc1F,-2,-17,0,-2,0
CC(=O)c1ccc(N2CCN(C(=S)Nc3ccc(Oc4ccccc4)cc3)CC2)cc1,-3,-33*,0,1,6
O=C(O)CCN1C(=O)C2C3c4ccccc4C(c4ccccc43)C2C1=O (stereo unspecified),-7,9,1,3,5
COc1ccc(S(=O)(=O)Cc2ccc(C(=O)N3CCC(C(N)=O)CC3)o2)cc1,-6,-15,-1,-1,1
COc1ccc(N2CCN(CC(=O)Nc3ncc(C)s3)CC2)cc1,2,6,0,3,0
CCOc1ccc(CN2CCC(Cc3ccccc3)CC2)cc1,-2,-31*,0,-3,6
CCC(=O)N1CCc2cc(CNS(=O)(=O)c3ccc(C(C)C)cc3)ccc21,-3,-27,-1,6,8
CCOC(=O)Cc1cc(-c2ccc(F)cc2)nc2ccc3ccccc3c12,-11,-57*,1,1,9
COc1ccc(/C=C2\N=C(C)N(c3ccc4ccccc4c3)C2=O)cc1OC,-7,-43*,3,-9,8
O=C(NC1=NCCS1)c1cccc(S(=O)(=O)N2CCCCC2)c1,-2,-34*,0,21,-1
Cc1ccc(NC(=O)CSc2nccn2Cc2ccco2)cc1Cl,-5,3,-1,35*,4
Cc1ccc2[nH]c(=O)c(CN(CCCN(C)C)C(=S)NCCc3ccccc3)cc2c1,-7,5,2,8,2
CC(NC(=S)Nc1cccc(C(F)(F)F)c1)C(C)(C)C (stereo unspecified),-9,-35*,0,-3,18
Cc1cc(-c2ccc(C)c(S(=O)(=O)NCCCN3CCCCCC3)c2)on1,9,2,1,12,0
COc1ccc(Cl)cc1N1CCN(CCNC(=O)Nc2ccccc2C)CC1,-10,-15,0,-3,8
CCC(Sc1nnc2c3ccccc3n(CC)c2n1)C(=O)Nc1ccc(NC(C)=O)cc1 (stereo unspecified),-6,-18,0,10,-2
COc1cc(CNC(=O)c2ccc3c(c2)c(C)c(C)n3Cc2cccc(C)c2)cc(OC)c1OC,-5,-21,0,0,7
Cc1ccc(CCNC(=O)c2nn(C)c3c2CSc2ccccc2-3)cc1,0,5,0,-1,1
O=C(Nc1nnc(-c2ccc3c(c2)CCCC3)o1)C1CCCCC1,-5,-46*,0,20,1
